Screening data deposited in PubChem BioAssay by National Center for Advancing Translational Sciences (NCATS).
Shown are actives, neighbours in structure and some others; about 19% of the full set was active somewhere.
DT40 TDP1 no CPT: qHTS for Inhibitors of human tyrosyl-DNA phosphodiesterase 1 (TDP1): qHTS in cells in absence of CPT; DT40 Tdp1-/- hTDP1 cells, no CPT, ATP luminescence, 48 h; Potency, µM (titrated, usually from 46.2 µM), inactives show at the top dose activity change, negative = growth inhibition, most hits filed as inhibitors; actives 15% (n = 420,000); further: potency means the concentration at half of the fitted maximal effect; on the % scale 0 is the no-effect control and ±100 the full control effect; nearly all actives have a fitted effect of over 55% in size
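Seeded 400 DT40-hTDP1 cells/well (vehicle DMSO, no 20 nM CPT); pinned compounds; ≥48 hr at 37 °C; CellTiter-Glo luminescence as viability measure.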
DT40 TDP1 CPT: growth inhibition of DT40 Tdp1-/-;hTDP1 cells with camptothecin (screen for TDP1 inhibitors); Potency, µM (titrated, usually from 46.2 µM), for the others: at the top dose activity change, negative = growth inhibition, hits mostly inhibitors; chicken DT40 Tdp1-/-;hTDP1 cells + 20 nM CPT, ATP luminescence, 48 h; actives 12% (n = 420,000); AID 686979; further: potency means the concentration at half of the fitted maximal effect; on the % scale 0 is the no-effect control and ±100 the full control effect; nearly all actives have a fitted effect of over 55% in size
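Chicken DT40 Tdp1-/- cells stably complemented with human TDP1 were seeded at 400 cells/well in medium containing 20 nM camptothecin, exposed to pin-transferred compounds, and grown at 37 °C for at least 48 hr. Viability was read as ATP luminescence.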
HepG2 viability: counter-screen for TGF-b inhibitors: cytotoxicity in HepG2 cells | actives 0.76% (n = 410,000) | AID 588856 | HepG2 CAGA-GFP viability, ATP luminescence, 18 h | Potency, µM (highest dose often 46.1 µM), for inactives: at the highest dose activity change, negative = cytotoxicity, most hits filed as cytotoxic; further: potency means the concentration at half of the fitted maximal effect
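HepG2 CAGA-GFP cells (1000/well, DMEM with 1% FBS) received compound, then TGF-beta at 500 pg/mL final, and were incubated 18 hours at 37 degrees C. Viability was read by CellTiter-Glo luminescence. Media-only wells were set as complete cell-killing and DMSO as no toxicity.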
IL-1B inflam inh: inhibitors of inflammasome signaling (IL-1 beta secretion). AID 743279. THP-1 LPS/ATP IL-1B secretion, AlphaLISA, 16 h; stronger effect = lower value. activity change, % at 57.5 µM. actives 4.7% (n = 360,000); in the data active means activity change below about -50%; inconclusive means mostly about -30% to -49%; further: on the % scale 0 is the no-effect control and ±100 the full control effect
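Secreted IL-1B measured by AlphaLISA bead assay after 16 h compound exposure of THP-1 cells; compounds (final up to 57.5 uM) added 1 h before LPS (250 ng/mL) and ATP (1.25 mM) stimulation; lower signal means less secretion.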
TGFb inhibitor: TGF-b pathway inhibition; HepG2 CAGA-GFP TGF-b/SMAD3 reporter, GFP fluorescence, 18 h; TGF-beta stimulated, 500 pg/mL final; Potency, µM (titrated, usually from 46.1 µM), for inactives: top-dose activity, negative = inhibition, usual class: inhibitors; actives 1.2% (n = 410,000); further: potency means the concentration at half of the fitted maximal effect; on the % scale 0 is the no-effect control and ±100 the full control effect; nearly all actives have a fitted effect of over 65% in size
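Read-out: total well GFP (ex488/em500-530) summed from mean per-cell fluorescence. Cells: HEPG2 CAGA-GFP, 1% FBS DMEM, 18 h at 37 degrees C with 500 pg/mL final TGF-beta. Unstimulated wells served as the full-inhibition control; stimulated DMSO wells = 0%.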
TDP1 inh: blocks human tyrosyl-DNA phosphodiesterase 1 | recombinant TDP1, AlphaScreen DNA substrate cleavage | Potency, µM (doses to about 130 µM), inactives show at the top dose activity change, negative = inhibition, most hits filed as inhibitors | actives 0.28% (n = 350,000) | Q9NUW8; further: potency means the concentration at half of the fitted maximal effect; on the % scale 0 is the no-effect control and ±100 the full control effect; nearly all actives have a fitted effect of over 40% in size
Target sequence (Q9NUW8 whole entry, looked up): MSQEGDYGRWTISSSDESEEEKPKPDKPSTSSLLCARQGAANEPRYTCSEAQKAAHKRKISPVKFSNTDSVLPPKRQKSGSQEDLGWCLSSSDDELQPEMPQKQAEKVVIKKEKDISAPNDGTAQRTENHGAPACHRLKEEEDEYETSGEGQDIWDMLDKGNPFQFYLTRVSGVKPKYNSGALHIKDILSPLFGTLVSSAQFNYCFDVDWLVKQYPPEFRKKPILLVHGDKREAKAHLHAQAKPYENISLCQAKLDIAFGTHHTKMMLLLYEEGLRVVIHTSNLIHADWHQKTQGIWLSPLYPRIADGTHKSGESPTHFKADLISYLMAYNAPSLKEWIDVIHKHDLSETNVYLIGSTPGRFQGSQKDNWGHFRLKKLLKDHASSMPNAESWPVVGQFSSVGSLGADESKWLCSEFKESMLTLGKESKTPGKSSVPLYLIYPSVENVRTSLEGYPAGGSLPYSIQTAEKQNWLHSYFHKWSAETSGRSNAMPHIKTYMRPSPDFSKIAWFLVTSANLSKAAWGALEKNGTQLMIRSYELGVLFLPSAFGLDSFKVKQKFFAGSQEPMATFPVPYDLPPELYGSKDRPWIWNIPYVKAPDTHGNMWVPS
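Recombinant human Tdp1 (E. coli-expressed, 1 nM final) preincubated with compounds 15 min at room temperature, then 5'-biotin/3'-phosphotyrosine-FITC DNA substrate (15 nM final) added for 5 min. AlphaScreen beads (10 ug/ml final) added 10 min; cleavage lowers signal.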
Starred values were filed as active, the others as inactive; ? = inconclusive; . = not tested or not shown; ! = not active in a repeat; [ ] = dose if it differs, or a comment. Unless noted, the call rests on the fitted dose curve; in most records, active means well fitted curve in the direction sought with a large enough effect; inconclusive means small, poorly fitted or top-dose-only effect, or another doubt; inactive means no such curve, though single readings can be large; an effect the other way counts as inactive or inconclusive.

SMILES	DT40 TDP1 no CPT	DT40 TDP1 CPT	HepG2 viability	IL-1B inflam inh	TGFb inhibitor	TDP1 inh
O=C(O)c1ccc(NS(=O)(=O)c2ccsc2C(=O)O)cc1	.	.	.	.	.	3%
COc1ccc(NS(=O)(=O)c2ccc(C(=O)NCC3(N4CCOCC4)CCCCC3)cc2)cc1	?	?	-23%	4	15%	4%
S=C1NC=NC2N=CNC12 (stereo not given)	.	.	.	.	.	14µM*
O=C(O)c1ccc(N=Cc2c(O)ccc3oc4c(c23)CCCC4)cc1	?	16µM*	-22%	70	?	-8%
CCN1CCN(C(=O)c2ccc(Cn3c(=O)[nH]c4cc(OC)c(OC)cc4c3=O)cc2)CC1	-21%	-19%	-9%	12	-5%	2%
CCOc1ccc(CNC(=O)CCn2nc(C)c3c(C)n(-c4ccccc4)nc3c2=O)cc1	-17%	-5%	3%	.	-6%	3%
O=C(Oc1cccc2cccnc12)c1cccc(-n2cnnn2)c1	18µM*	?	-24%	1	-10%	2%
NC(N)=N/N=C/c1ccc(Br)cc1	4.1µM*	2.6µM*	-55%	?	?	4%
Cc1cccc(Cc2c(C)nc3nc(SCc4cccc(F)c4)nn3c2C)c1	?	21µM*	-8%	.	?	8%
Cc1ccc(S(=O)(=O)N[C@H](C(=O)NC2CCC(C)CC2)C(C)C)cc1 (stereo not given in full)	18µM*	?	-14%	21	-13%	1%
O=C(COc1ccccc1)Nc1nc(-c2ccc(S(=O)(=O)N3CCOCC3)cc2)cs1	?	?	-26%	-1	-8%	6%
COc1cc(OC)c(OC)cc1/C=N/Nc1nc2ccccc2[nH]1	-22%	3%	-3%	0	-5%	0%
COCCNC(=O)c1cnn2c1NC(c1ccco1)CC2C(F)(F)F (stereo not given)	1%	-2%	-6%	-4	-11%	-2%
Cc1ccc(/C=N/Nc2ccc3ccccc3n2)o1	4.1µM*	2.3µM*	-52%	-107*	-31%	9%
Cc1ccc(OCC(=O)Nc2ccc(OCc3cc(=O)n4cccc(C)c4n3)cc2)cc1C	-37%	-24%	0%	.	-4%	8%
CC(C)(C)OC(=O)N1CCC(c2c(C(=O)N3CCCCC3)cnn2-c2ccc(F)cc2)CC1	?	0%	-1%	.	-8%	-2%
COc1ccc(OC)c(/C=C2\SC(N3CCCC(C)C3)=NC2=O)c1 (stereo not given)	21µM*	16µM*	-7%	-59*	0%	.
CCCCn1c(C2CC(=O)N(c3ccc(OCC)cc3)C2)nc2ccccc21 (stereo not given)	?	21µM*	-41%	.	?	-2%
Cc1noc(C)c1C(=O)N1CCC2(CCN(Cc3ccncc3)CC2)CC1	-14%	-12%	.	.	.	.
COc1ccc(CNC(=O)C(C)n2nc(C)c3sc4ccccc4c3c2=O)cc1OC (stereo not given)	6.5µM*	6.5µM*	0%	.	-4%	6%
CCc1ccccc1NC(=O)COC(=O)C1C2CC3OC(=O)C1C3C2 (stereo not given)	-7%	-10%	-6%	25	-10%	11%
Cc1ccn2cc(-c3cccc(NC(=O)c4cccs4)c3)nc2c1	21µM*	?	-24%	-99*	?	1%
CCCCCCCN(CCCCCCC)c1ccc(/C=C/c2ccnc3ccccc23)cc1	-15%	-22%	-4%	.	-4%	.
C=CCC[C@H](Cc1ccc(F)cc1)C(=O)OC[C@H](Cc1c[nH]c2ccccc12)NC(=O)[C@@H](CC=C)CC(=O)N[C@H](CO)Cc1ccccc1	-81%	?	-107%	?	13µM*	3%
C=C1CCC(OC(C)=O)/C(C)=C/CC2[C@H]1CC2(C)C (stereo not given in full)	-12%	-20%	.	.	.	11%[56.1 µM]
SMILES	DT40 TDP1 no CPT	DT40 TDP1 CPT	HepG2 viability	IL-1B inflam inh	TGFb inhibitor	TDP1 inh
COC(=O)c1ccccc1	.	.	.	.	.	3%
Cc1cccc(C)c1NC(=O)C1C(c2ccc3c(c2)OCO3)=Nc2ccccc2N1C(=O)c1cccc2ccccc12 (stereo not given)	7.3µM*	6.5µM*	.	-1	.	.
CCOC(=O)c1ccc(S(=O)(=O)N2CCN(C(=O)c3cc(=O)c4ccccc4o3)CC2)cc1	-6%	0%	7%	-116*	2%	4%
CCOC(=O)C1CCC(CN(Cc2ccc(OC)cc2)S(=O)(=O)c2ccc(F)c(C(=O)Nc3ccc(C)c(C)c3)c2)CC1 (stereo not given)	-4%	?	1%	.	?	10%
O=C(Nc1cc(-c2ccccc2)nn1-c1c(Cl)cccc1Cl)c1ccc(F)cc1	18µM*	21µM*	10%	-25	-44%	1%
Cc1ccn2c(=O)c(C(=O)NCCCN3CCCCC3C)c(O)nc2c1 (stereo not given)	2%	10%	2%	6	-5%	1%
COC(=O)Nc1ccc2c(c1)N(C(=O)CCN1CCN3CCCC3C1)c1ccccc1S2 (stereo not given)	?	13µM*	-3%	-25	-31%	8%
COc1cc(-c2cnc3c(NC=O)cc(-c4cccnc4)cn23)cc(OC)c1OC	2.9µM*	2.9µM*	-20%	99	34%	.
CC12CCC(=O)C=C1CCC1C2CCC2(C)C1CC1C3C(=O)N(Cc4ccccc4)C(=O)C3CC(=O)C12 (stereo not given)	26µM*	23µM*	7%	-13	0%	.
O=C(OCCN1C(=O)c2cccc3c(N4CCOCC4)ccc(c23)C1=O)c1ccc(Cl)cc1	1.6µM*	2.1µM*	7%	-4	-6%	1%
CCN(CC)C(=O)[C@H]1C[C@H](CC(=O)NCc2ccco2)C(=O)N2CCc3c([nH]c4ccc(Cl)cc34)[C@]12C	16µM*	16µM*	-9%	-5	?	3%[56.1 µM]
COCCNc1nc(-c2ccccc2CO)c2sc(-c3ccccc3)cc2n1	1.8µM*	1.3µM*	-27%	20	1%	.
CC(=O)CC(=O)Nc1ccccc1	.	.	.	.	.	6%
COc1ccc(-c2coc3c(C(=O)Nc4ccc(OC)nc4)cccc23)c(C)c1	21µM*	18µM*	-16%	-17	-4%	.
COc1ccc(NC(=O)CSc2nnc(N)s2)cc1S(=O)(=O)N1CCCCC1	8%	7%	2%	4	10%	0%
Cc1nc(Nc2nc(CSc3ccc(Cl)cc3)cc(=O)[nH]2)nc2ccccc12	?	-25%	5%	9	?	2%
N#C/C(=C(/O)CCl)c1nc2ccccc2[nH]1	5.2µM*	2.6µM*	-31%	-95*	10µM*	10%
